DRD3 antagonist – D3 dopamine receptor (human) antagonism; P35462; D3R cells, DiscoveRx beta-arrestin luminescence, antagonist mode; stronger effect = lower value; max response, negative = inhibition, %; 360,000 compounds, 2.5% hits; AID 652054; in the data active = max response below about -50%; inconclusive = no clear call, values can overlap the other calls; also: % is scaled to controls: 0 for no effect and ±100 for the full control effect
Target sequence (P35462 whole entry, looked up): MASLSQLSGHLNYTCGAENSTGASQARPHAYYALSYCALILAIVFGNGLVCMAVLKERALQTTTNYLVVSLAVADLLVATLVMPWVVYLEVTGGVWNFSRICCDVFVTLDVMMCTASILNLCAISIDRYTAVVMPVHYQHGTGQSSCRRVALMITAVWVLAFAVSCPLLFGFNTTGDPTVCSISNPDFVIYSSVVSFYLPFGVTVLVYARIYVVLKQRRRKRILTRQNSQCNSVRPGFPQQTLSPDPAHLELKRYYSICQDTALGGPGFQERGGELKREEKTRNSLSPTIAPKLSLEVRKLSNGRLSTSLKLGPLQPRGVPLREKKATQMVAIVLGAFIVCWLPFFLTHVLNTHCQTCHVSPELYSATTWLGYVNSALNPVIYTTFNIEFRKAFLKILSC
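Cells plated overnight at 1500 cells/well, then exposed to library compounds with dopamine controls for 90 minutes at 37 degrees C. DiscoveRx reagent added for 30–60 minutes at room temperature; luminescence read, quantitative HTS format.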
IL-1B inflam inh – blocks inflammasome-driven IL-1 beta release | THP-1 LPS/ATP IL-1B secretion, AlphaLISA, 16 h; stronger effect = lower value | activity change, % at 57.5 µM | 360,000 compounds, 4.7% hits; in the data active = activity change below about -50%; inconclusive = mostly about -30% to -49%; also: % is scaled to controls: 0 for no effect and ±100 for the full control effect
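Secreted IL-1B measured by AlphaLISA bead assay after 16 h compound exposure of THP-1 cells; compounds (final up to 57.5 uM) added 1 h before LPS (250 ng/mL) and ATP (1.25 mM) stimulation; lower signal means less secretion.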
TDP1 cell noCPT – qHTS for Inhibitors of human tyrosyl-DNA phosphodiesterase 1 (TDP1): qHTS in cells in absence of CPT. DT40 Tdp1-/- hTDP1 cells, no CPT, ATP luminescence, 48 h. Potency, µM (doses to about 46.2 µM), without a hit: at the highest dose activity change, negative = growth inhibition, actives largely listed as inhibitors. 420,000 compounds, 15% hits. AID 686978, 2013; also: potency is read from the fitted curve at half-maximal effect; % is scaled to controls: 0 for no effect and ±100 for the full control effect; nearly all actives have a fitted effect of over 55% in size
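Growth kinetics read by CellTiter-Glo luminescence after ≥48 hr at 37 °C. Cells: DT40 Tdp1-/- stably carrying human TDP1, 400 per well, compound exposure in the absence of CPT (DMSO vehicle).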
TDP1 cell CPT – growth inhibition of DT40 Tdp1-/-;hTDP1 cells with camptothecin (screen for TDP1 inhibitors). Potency, µM (titrated, usually from 46.2 µM), inactives show at the top dose activity change, negative = growth inhibition, usual class: inhibitors. 420,000 compounds, 12% hits. AID 686979. chicken DT40 Tdp1-/-;hTDP1 cells + 20 nM CPT, ATP luminescence, 48 h; also: potency is read from the fitted curve at half-maximal effect; % is scaled to controls: 0 for no effect and ±100 for the full control effect; nearly all actives have a fitted effect of over 55% in size
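Chicken DT40 Tdp1-/- cells complemented with human TDP1, 400 cells/well, exposed to compounds plus 20 nM camptothecin for at least 48 h at 37 C; viability read as ATP content by CellTiter-Glo luminescence.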
ClpP mod – qHTS Assay for Activators of ClpP; ATP-dependent Clp protease proteolytic subunit (Bacillus subtilis (strain 168)), P80244; purified B. subtilis ClpP, FRET peptide cleavage, 20 min; Potency, µM (series often up to 57.5 µM), for inactives: at the top dose activity change, negative = active; 340,000 compounds, 1.9% hits; AID 651965, 2013; active = well fitted falling curve with a large enough effect; inconclusive = small, poorly fitted or top-dose-only effect; inactive = no such curve, though single readings can be large or run the other way; also: potency is read from the fitted curve at half-maximal effect; the source files actives as falling curves though it sought activators and does not explain the sign; nearly all actives have a fitted effect of over 65% in size
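Purified B. subtilis ClpP, 10 microg/mL final in Tris/HCl pH8 with KCl, BSA, glycerol and Tween-20, cleaved an Abz/nitrotyrosine-quenched decapeptide. Fluorescence (ex 320, em 430) was read at 0 and 20 min at room temperature. Delta was normalized to 5.8 microM ADEP and DMSO/no-enzyme controls.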
D3 ag – D3 dopamine receptor (human) agonism | 410,000 compounds, 0.58% hits | D3R DiscoveRx beta-arrestin cells, luminescence, 90 min | max activation, % | AID 652048 | P35462; in the data active = max activation above about 30%; also: 0% is about no effect
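Agonist mode: compounds and dopamine controls were applied to plated cells for 90 min at 37 degrees C after an overnight attachment at 1500 cells/well. Luminescent read-out followed 30 - 60 minutes at room temperature with DiscoveRx detection reagent.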
The depositor's hits bear a star; ? = inconclusive; . = not tested or not shown. Rows were chosen to be rich in hits. Some 21% of all compounds tested hit in one or more screens of this group. Unless noted, calls follow the shape of the dose curve; as a rule, active = well fitted inhibition curve with a large enough effect; inconclusive = small, poorly fitted or top-dose-only effect; inactive = flat fitted curve, though single readings scatter.

SMILES | DRD3 antagonist | IL-1B inflam inh | TDP1 cell noCPT | TDP1 cell CPT | ClpP mod | D3 ag
Cn1nnnc1SCC(=O)N(C1CCCCC1)C1CCCCC1 | -9 | -10 | 18µM* | 16µM* | -2% | -4
Cc1cc(C)c(NC(=S)N(CCN(C)C)C(C)c2cccnc2)c(C)c1 (configuration not stated) | -2 | -8 | -3% | 23% | 16µM* | 0
CCCOc1ccc(-c2nnc(-c3ccncc3)o2)cc1 | -71* | 26 | -17% | -16% | ? | -4
CN1CCN(S(=O)(=O)c2cccc3nsnc23)CC1 | -2 | 24 | 3% | 0% | . | -2
O=C(c1cccc([N+](=O)[O-])c1)N1c2ncnn2C2(CCCCC2)[C@@H]2CCCC[C@@H]21 | . | . | 8.2µM* | ? | 0% | -6
CC1CCCN(C2=NC(=O)/C(=C/c3cn(-c4ccccc4)nc3-c3cccc(S(=O)(=O)N(C)C)c3)S2)C1 (configuration not stated) | -10 | -17 | 12µM* | 16µM* | -14% | -11
OCC[C@H]1C[C@H](O)[C@@H](O)[C@@]2(Cc3ccccc3O2)O1 | -6 | 26 | -1% | -3% | 2% | -5
O=C(NCCc1ccc(Cl)cc1)c1ccc2c(c1)N(Cc1ccccc1F)C(=O)c1ccccc1S2(=O)=O | . | . | ? | ? | -1% | -16
COCCn1c(SCC(=O)Nc2nnc(C)s2)nnc1-c1cc2ccccc2cc1O | ? | 5 | -8% | -20% | -2% | -2
COC(=O)c1sccc1-c1ccc(/C=N/OC(=O)c2cccs2)o1 | 5 | 12 | -3% | 45% | . | 8
Cc1ccc([C@H]2C[C@@H](O)[C@H](n3cc(COC(=O)c4ccccc4)nn3)CN2C(=O)c2cccs2)cc1 | -22 | 16 | 26µM* | ? | -2% | -5
O=C(CSC1=NCCS1)NC(c1ccccc1)c1ccccc1 | -29 | -72* | 16µM* | ? | 1% | -15
Cc1cc(C)c2nc(C(F)(F)F)c(C#N)c(N)c2c1 | 3 | 35 | ? | ? | -1% | 0
CC1CCOC(c2coc3ccccc3c2=O)O1 (configuration not stated) | 13 | -4 | -10% | -4% | -2% | 7
CSc1ccc(/C=C(/NC(=O)c2ccco2)C(=O)N2CCOCC2)cc1 | -4 | 17 | 3% | 6% | ? | 2
CCOc1ccc(N2C(=O)S/C(=C\c3ccc(O)c(OCC)c3)C2=O)cc1 | -13 | -53* | 16µM* | -101% | -3% | -5
CCCCN(CC)C(=O)Cn1c(=O)n(-c2ccc(OCC)cc2)c(=O)c2c3c(sc21)CCC3 | . | . | ? | ? | -2% | 5
CCN(CC)CCn1c(O)c(N=O)c2ccccc21 | -2 | 11 | -16% | -5% | -2% | -19
COc1cc2oc(=O)c(CC(=O)NCCc3ccccc3F)c(C)c2cc1OC | . | . | -16% | 1% | 4% | 7
COc1ccc2nc(C)cc(Nc3ccc(N4CCN(C)CC4)cc3)c2c1 | -13 | -106* | 3.3µM* | 4.6µM* | 3% | -4
CC1=C(C(=O)OC(C)C)C(c2cccnc2)C2=C(CCCC2=O)N1 (configuration not stated) | -22 | -4 | -11% | -6% | 28µM* | -14
COc1cc2nc(SCC(=O)Nc3cccc(C)c3)n3nc(CCn4c(C)nc5ccccc54)nc3c2cc1OC | . | . | 2.6µM* | 2.6µM* | -6% | -15
CCOc1ccc(CCNC(=O)c2cn(C)c3ccc(S(=O)(=O)N4CCCCCC4)cc3c2=O)cc1OCC | . | . | ? | ? | 0% | 7
